14 compounds from PubChem BioAssay (NCI) can be followed below.

Compounds without any hit were thinned out: in the full panel of roughly 83,000, 20% have a hit.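 Assay: single dose, 48 h. Readout: percent growth (0 = no net growth; negative = cell death). Active: <10.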 Values without a mark were called inactive. Active and inactive are the calls of the source.

The subject of the test is BT-549 breast. As to the kind of experiment: NCI-60 one-dose screen, 48 h (100 = growth as untreated, 0 = no growth, -100 = all killed). The following applies: 10 µM unless noted.
As to `O=C1Nc2ccccc2/C1=C/c1ccc[nH]1`, the growth was 57.8%.
Next, `NC(CCc1nc2ccccc2c(=O)[nH]1)C(=O)O` (centres undefined): 97%.
Consider `CCCSC1=NC2C(N(CC)C(=O)N2CC)N1/N=C/C=C/c1ccccc1[N+](=O)[O-]` (centres undefined), for which the growth is 30.7%.
Next, `COc1cccc(/C(C#N)=C/c2nc3c(N4CCOCC4)nc(Cl)nc3n2C)c1`: -77% (active); `CN1CCN(Cc2ccc(NC(=O)c3[nH]ncc3Nc3cc(OC4CCCC4)ncn3)cc2)CC1`: 12.5%; `COc1cccc(C(=O)NC(c2ccc(C)cc2)c2cc(Cl)c3cccnc3c2O)c1` (centres undefined): 12.3%.
On to `COc1ccc(-c2nsc3c2NC(=O)CC3c2ccsc2)cc1` (centres undefined), for which the growth was 12.1%.
Regarding `COc1cc(C2C(C#N)=C(N)OC3=C2C(=O)c2ccccc2C3=O)cc(OC)c1O` (centres undefined), the growth was 57.7%.
The same measure for `CCN(CC)c1cc(C)c2cc(NC(=O)c3cccc(OC)c3)ccc2n1`: 80.9%; for `CCCCNc1nc(NC(C)(C)C)nc(NC(C)(C)C)n1`: 79.9%; for `CC(=O)n1cc(-c2c[nH]c3ccccc23)c(-c2ccc(Cl)cc2)n1`: 76.8%.
Consider `COc1cccc(C2=NN3C(C2)c2ccccc2OC3c2ccc(/C=C3\SC(=O)NC3=O)cc2)c1` (centres undefined), for which the growth is 97.1%.
As to `COC(=O)/C(CCC=C(C)C)=C1\[C@@H](OC(C)=O)C[C@@]2(C)[C@H]1C[C@@H](O)[C@H]1[C@@]3(C)CC[C@H](NCCCNCCCCNCCCN)[C@@H](C)[C@@H]3CC[C@@]12C`, the growth was 80.4%.
`CN1C(=O)N(C)C2Nn3c(s/c(=C\c4ccc(Cl)cc4Cl)c3=O)=NC21` (centres undefined): the growth is 93.9%.
